Reference: the supplement of paper PMC8728848
The entries come from a sample that favours the strongest signals as a whole.

Tests used:
Test in all cases: glycan array binding signal (z-score within array); higher = stronger binding
Settings in all cases: glycan notation: IUPAC condensed, linker removed
[1] = target: GlcNAc(b1-3)[GlcNAc(b1-6)]GalNAc
In short: (§1)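 The binding signal is a Z-score computed within each array. Data were drawn from 3228 arrays in the Consortium for Functional Glycomics database, restricted to those with a known protein sequence. Scores were averaged over arrays of the same protein sequence at different concentrations or buffers, and over linkers, and negative values can be taken as non-binding.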

[2] = target: Man(a1-3)[Man(a1-6)]Man(b1-4)GlcNAc(b1-4)GlcNAc
In short: as §1

[3] = target: Neu5Ac(a2-3)Gal(b1-3)GalNAc(b1-4)Gal(b1-4)Glc
In short: as §1

[4] = target: Neu5Ac(a2-3)Gal(b1-3)GalNAc(b1-4)[Neu5Ac(a2-3)]Gal(b1-4)Glc
In short: as §1

[5] = target: Neu5Ac(a2-3)Gal(b1-3)GalNAc6S
In short: as §1

[6] = target: Neu5Ac(a2-3)Gal(b1-3)GlcNAc(b1-2)[Neu5Ac(a2-3)Gal(b1-3)GlcNAc(b1-4)]Man(a1-6)[Neu5Ac(a2-3)Gal(b1-3)GlcNAc(b1-2)Man(a1-3)]Man(b1-4)GlcNAc(b1-4)GlcNAc
In short: as §1

[7] = target: Neu5Ac(a2-3)Gal(b1-4)GlcNAc(b1-2)Man
In short: as §1

[8] = target: Neu5Ac(a2-3)Gal(b1-4)GlcNAc(b1-3)GalNAc
In short: as §1

[9] = target: Neu5Ac(a2-3)Gal(b1-4)GlcNAc(b1-6)[Gal(b1-3)]GalNAc
In short: as §1

[10] = target: Neu5Ac(a2-3)Gal(b1-4)[Fuc(a1-3)]GlcNAc
In short: as §1

[11] = target: Neu5Ac(a2-6)Gal(b1-4)GlcNAc(b1-2)Man(a1-3)Man(b1-4)GlcNAc(b1-4)GlcNAc
In short: as §1

[12] = target: Neu5Ac(a2-6)Gal(b1-4)GlcNAc(b1-2)Man(a1-3)[GlcNAc(b1-4)][Neu5Ac(a2-6)Gal(b1-4)GlcNAc(b1-2)Man(a1-6)]Man(b1-4)GlcNAc(b1-4)GlcNAc
In short: as §1

[13] = target: Neu5Ac(a2-6)Gal(b1-4)GlcNAc(b1-2)Man(a1-3)[Man(a1-6)]Man(b1-4)GlcNAc(b1-4)GlcNAc
In short: as §1

[14] = target: Neu5Ac(a2-6)Gal(b1-4)GlcNAc(b1-3)Gal(b1-4)GlcNAc
In short: as §1

[15] = target: Neu5Ac9Ac(a2-3)Gal(b1-4)GlcNAc
In short: as §1

[16] = target: Neu5Gc(a2-3)Gal(b1-3)GlcNAc
In short: as §1

[17] = target: Neu5Gc(a2-3)Gal(b1-4)[Fuc(a1-3)]GlcNAc
In short: as §1

Fuc(a1-2)Gal = target: Fuc(a1-2)Gal
In short: as §1

Fuc(a1-2)Gal(b1-4)Glc6S = target: Fuc(a1-2)Gal(b1-4)Glc6S
In short: as §1

[18] = target: Fuc(a1-2)[Gal(a1-4)]Gal(b1-4)GlcNAc
In short: as §1

Gal(a1-3)GalNAc = target: Gal(a1-3)GalNAc
In short: as §1

Gal(b1-3)GalNAc = target: Gal(b1-3)GalNAc
In short: as §1

Gal(b1-4)Glc = target: Gal(b1-4)Glc
In short: as §1

[19] = target: Gal(b1-4)GlcNAc(a1-6)Gal(b1-4)GlcNAc
In short: as §1

[20] = target: Gal(b1-4)GlcNAc(b1-3)Gal(b1-4)Glc
In short: as §1

Gal3S(b1-3)GalNAc = target: Gal3S(b1-3)GalNAc
In short: as §1

Gal3S6S(b1-4)GlcNAc6S = target: Gal3S6S(b1-4)GlcNAc6S
In short: as §1

[21] = target: GlcNAc(b1-2)Man(a1-3)[GlcNAc(b1-2)Man(a1-6)]Man(b1-4)GlcNAc(b1-4)GlcNAc
In short: as §1

[22] = target: GlcNAc(b1-4)GlcNAc(b1-4)GlcNAc(b1-4)GlcNAc(b1-4)GlcNAc(b1-4)GlcNAc
In short: as §1

Kdn(a2-3)Gal(b1-4)GlcNAc = target: Kdn(a2-3)Gal(b1-4)GlcNAc
In short: as §1

[23] = target: Man(a1-3)[Man(a1-6)]Man(a1-6)[Man(a1-3)]Man(b1-4)GlcNAc(b1-4)GlcNAc
In short: as §1

[24] = target: Neu5Ac(a2-3)Gal(b1-3)[Fuc(a1-4)]GlcNAc
In short: as §1

[25] = target: Neu5Ac(a2-3)Gal(b1-3)[Fuc(a1-4)]GlcNAc(b1-3)Gal(b1-4)[Fuc(a1-3)]GlcNAc
In short: as §1

[26] = target: Neu5Ac(a2-3)Gal(b1-3)[Neu5Ac(a2-6)]GalNAc
In short: as §1

[27] = target: Neu5Ac(a2-3)Gal(b1-4)GlcNAc(b1-3)Gal(b1-3)GlcNAc
In short: as §1

[28] = target: Neu5Ac(a2-3)Gal(b1-4)[Fuc(a1-3)]GlcNAc(b1-6)[Gal(b1-3)]GalNAc
In short: as §1

[29] = target: Neu5Ac(a2-3)Gal(b1-4)[Fuc(a1-3)]GlcNAc6S
In short: as §1

[30] = target: Neu5Ac(a2-3)[Neu5Ac(a2-6)]GalNAc
In short: as §1

[31] = target: Neu5Ac(a2-6)GalNAc(b1-4)GlcNAc
In short: as §1

[32] = target: Neu5Gc(a2-3)Gal(b1-3)[Fuc(a1-4)]GlcNAc
In short: as §1

B1: Cp ZmpB (Clostridium perfringens), Q0TR08 (protein)
chain: MNKRKIAAIILATMITNLSATTIDVLAQELNTKNNSKVEVSHDDESHQARVSKFDLYNSDKLDAYNQEFQVSRSNIKSINNNGGKYNSSTIDKAIDGNLETHWETGKPNDANFTNEVVVTFNEITNIDRIVYSARRDSARGKGFAKEFEIYASLKDEGDDFNLVSSGEYTESTRDLVEIKFNPTDFKRLKFKFKKADQNWASAAEFMFYKEDKLNEKFNGLFTDSSMNKVSEEFNTLEKLNAFENELKDHPIYDLYKEGLNNARAILTETSENPTKATLGQITYNLNDDYNNQYRMPYKNIKAIKNNGRHYAAQNIEKAIDNDVNTYWETGTLNSSSFNNEVEVEFNDLVTLDRIVYGSRQSDLKGFAEEVYIYASRTSKGDTYKLVATGAHEATKGLVEAKFEPTEFKRVKFKFKKSKQNSATLNELMFYKPDEVYSSIPKLFTDGTMSELSEEFNSLEKINAFKEKAKNHPLYNDFNETIELAESLISNPRKEDVLELEMRGDSISEAKKRKVWNFQDWQITGLSARAGDKITVYVDVAEGDPTPTLLYKQSLTQHGGATSFQLKPGKNEITIPEINYESNGIPKDVIQGGDLFFTNYKSDSQKRAPKVRIEGASKYPVFILGKSDENEVMKELEAYVEKIKAEPKTTPNIFAVSSNKSLEFVQATYALDWYKKNNKTPKYTAEQWDQYIADAMGFWGFDNSKDVNSDFNFRIMPMVKNLSGGAFMNAGNGVIGIRPGNQDAILAANKGWGVAHELGHNFDTGGRTIVEVTNNMMPLFFESKYKTKTRITDQNIWENNTYPKVGLDDYSNNELYNKADSTHLAQLAPLWQLYLYDNTFYGKFERQFRERDFGNKNREDIYKSWVVAASDAMELDLTEFFARHGIRVDDKVKEDLAKYPKPDKKIYYLNDLAMNYKGDGFTENAKVSVSTSGSNGNIKLSFSVDDENKDNILGYEIRRDGKYVGFTSNDSFVDTKSNLDEDGVYVVTPYDRKLNTLNPIEVNALQPTLSVNPVITLALGEEFNEEEYIVAKDIKGNSLSESVKVKSSNVNTSKVGEYEVLYSLEDSKGNEYTKTSKVNVVSRKEYMSDLTPKQSSNGWGTVRKDKSISGGVIGLTRDGDFVDYNKGLGLHSNAEYVYDLEGKDYDYFESYVGVDKAMSSRPASSVIFKVLVDGEEKFNSGVMRSTTPQKYVKVDVKNAKELKLIVNDAGDGDSSDHASFGDAKLATLSSKPIIKGENLAYSMDEKVDLMKGITATDIEDGNITSKVQIKSSDFVEGKSGIFTVVYSVTDSDGLTSECSRTIAVTDKETQLSDLNWKSATIGSGSVRKDRAVSGNQIRLLNEDNSVETFAKGIGTHSYSEIVYNSEGYDIFDTWVGIDRHVADKKVSSVKFKVYVDGELKAETDVMRIDTPKKRLVVDVRNSKEIKLVVDVADNGNNWDHADWADAKFRNLAEYDASELNKAIEEAKKLDLNNYTEESSEALKNAISKGEEALLSKDKETINSALEELNKEMNSLVKVDLNAVINIPDKYLLKSIQNQLNKTGDITLGDMYSLTTLTLSGVEDLTGLENAKNLETLNMDYNEVKDLRPLSKLKKLNTLNAQEQFIAAGELKPSNGKVIGDSKVYNREGKNVAKTIRVVDKNGNTILEQDAKDEFTINTKDLSSGLYGVHVLFEDEGFSGVMFYLFNV
glycan array binding signal (z-score) [1]: -0.207
glycan array binding signal (z-score) [2]: -0.046
glycan array binding signal (z-score) [3]: 0.164
glycan array binding signal (z-score) [4]: 1.03
glycan array binding signal (z-score) [5]: -0.457
glycan array binding signal (z-score) [6]: 0.01
glycan array binding signal (z-score) [7]: 0.151
glycan array binding signal (z-score) [8]: -0.142
glycan array binding signal (z-score) [9]: 1.22
glycan array binding signal (z-score) [10]: 0.096
glycan array binding signal (z-score) [11]: -0.151
glycan array binding signal (z-score) [12]: -0.267
glycan array binding signal (z-score) [13]: -0.365
glycan array binding signal (z-score) [14]: 1.03
glycan array binding signal (z-score) [15]: 1.71
glycan array binding signal (z-score) [16]: -0.326
glycan array binding signal (z-score) [17]: 2.05

B2: P-Selectin (Homo sapiens), P16109 (protein)
chain: MANCQIAILYQRFQRVVFGISQLLCFSALISELTNQKEVAAWTYHYSTKAYSWNISRKYCQNRYTDLVAIQNKNEIDYLNKVLPYYSSYYWIGIRKNNKTWTWVGTKKALTNEAENWADNEPNNKRNNEDCVEIYIKSPSAPGKWNDEHCLKKKHALCYTASCQDMSCSKQGECLETIGNYTCSCYPGFYGPECEYVRECGELELPQHVLMNCSHPLGNFSFNSQCSFHCTDGYQVNGPSKLECLASGIWTNKPPQCLAAQCPPLKIPERGNMTCLHSAKAFQHQSSCSFSCEEGFALVGPEVVQCTASGVWTAPAPVCKAVQCQHLEAPSEGTMDCVHPLTAFAYGSSCKFECQPGYRVRGLDMLRCIDSGHWSAPLPTCEAISCEPLESPVHGSMDCSPSLRAFQYDTNCSFRCAEGFMLRGADIVRCDNLGQWTAPAPVCQALQCQDLPVPNEARVNCSHPFGAFRYQSVCSFTCNEGLLLVGASVLQCLATGNWNSVPPECQAIPCTPLLSPQNGTMTCVQPLGSSSYKSTCQFICDEGYSLSGPERLDCTRSGRWTDSPPMCEAIKCPELFAPEQGSLDCSDTRGEFNVGSTCHFSCDNGFKLEGPNNVECTTSGRWSATPPTCKGIASLPTPGLQCPALTTPGQGTMYCRHHPGTFGFNTTCYFGCNAGFTLIGDSTLSCRPSGQWTAVTPACRAVKCSELHVNKPIAMNCSNLWGNFSYGSICSFHCLEGQLLNGSAQTACQENGHWSTTVPTCQAGPLTIQEASTSITAYKSEGESAEFSFPLNLGEESLQGELRWKAEKAPSSQSWITFSLKNQKVSVQKSTSNPKFQLSETLPLTLQIPQVSLQFAGSGNLTLTLDRGILYQEVNLVVMKVTQPDSNTLTCEVMGPTSPKMRLILKQENQEARVSRQEKVIQVQAPEAGVWQCLLSEGEEVKMDSKIQVLSKGLNSGGGSGGGTGGGDLAPQMLRELQETNAALQDVRELLRQQVKEITFLKNTVMECDACGLDRNLPPLAPLGPHPETLVKVKDAEDQLGARVGYIELDLNSGKILESFRPEERFPMMSTFKVLLCGAVLSRIDAGQEQLGRRIHYSQNDLVEYSPVTEKHLTDGMTVRELCSAAITMSDNTAANLLLTTIGGPKELTAFLHNMGDHVTRLDRWEPELNEAIPNDERDTTMPVAMATTLRKLLTGELLTLASRQQLIDWMEADKVAGPLLRSALPAGWFIADKSGAGERGSRGIIAALGPDGKPSRIVVIYTTGSQATMDERNRQIAEIGASLIKHWGPDYKDHDGDYKDHDIDYKDDDDKGPHHHHHH
glycan array binding signal (z-score) (Fuc(a1-2)Gal): -0.092
glycan array binding signal (z-score) (Fuc(a1-2)Gal(b1-4)Glc6S): -0.268
glycan array binding signal (z-score) [18]: -0.151
glycan array binding signal (z-score) (Gal(a1-3)GalNAc): -0.071
glycan array binding signal (z-score) (Gal(b1-3)GalNAc): -0.218
glycan array binding signal (z-score) (Gal(b1-4)Glc): -0.174
glycan array binding signal (z-score) [19]: -0.301
glycan array binding signal (z-score) [20]: -0.219
glycan array binding signal (z-score) (Gal3S(b1-3)GalNAc): -0.113
glycan array binding signal (z-score) (Gal3S6S(b1-4)GlcNAc6S): 4.08
glycan array binding signal (z-score) [21]: -0.237
glycan array binding signal (z-score) [1]: -0.329
glycan array binding signal (z-score) [22]: -0.163
glycan array binding signal (z-score) (Kdn(a2-3)Gal(b1-4)GlcNAc): -0.191
glycan array binding signal (z-score) [23]: -0.052
glycan array binding signal (z-score) [2]: 0.332
glycan array binding signal (z-score) [5]: 0.282
glycan array binding signal (z-score) [24]: 6.36
glycan array binding signal (z-score) [25]: 3.52
glycan array binding signal (z-score) [26]: 0.025
glycan array binding signal (z-score) [27]: -0.141
glycan array binding signal (z-score) [28]: 0.071
glycan array binding signal (z-score) [29]: 9.93
glycan array binding signal (z-score) [30]: -0.109
glycan array binding signal (z-score) [31]: -0.322
glycan array binding signal (z-score) [32]: 4.38
